# Measured values reported in the supplement of paper PMC3334620.
# In all, about 33,000 sequences were measured (“E-score (-0.5 to 0.5)”: median about -0.036, highest 2% from about 0.37 on). Only a selection was taken, and the highest values are over-represented in it overall.
# Target: T1, Yer064c (UniProt P40041)
# T1 sequence: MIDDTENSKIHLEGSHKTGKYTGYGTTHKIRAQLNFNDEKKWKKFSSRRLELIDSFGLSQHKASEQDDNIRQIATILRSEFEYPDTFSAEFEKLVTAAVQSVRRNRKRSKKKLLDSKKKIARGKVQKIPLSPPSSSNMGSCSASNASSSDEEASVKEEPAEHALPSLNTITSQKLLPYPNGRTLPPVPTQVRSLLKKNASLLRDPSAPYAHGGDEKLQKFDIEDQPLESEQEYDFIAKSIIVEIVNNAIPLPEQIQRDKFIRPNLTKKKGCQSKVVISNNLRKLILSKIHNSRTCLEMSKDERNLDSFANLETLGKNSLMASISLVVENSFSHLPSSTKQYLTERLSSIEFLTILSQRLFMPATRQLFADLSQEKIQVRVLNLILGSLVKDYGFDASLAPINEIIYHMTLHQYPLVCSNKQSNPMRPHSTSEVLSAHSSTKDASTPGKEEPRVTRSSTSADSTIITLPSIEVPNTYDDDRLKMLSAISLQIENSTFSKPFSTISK
# Assay: PBM E-score (8-mer binding enrichment) (E-score (-0.5 to 0.5)); higher = stronger / more preferred TF binding
# Conditions: protein concentration: 200 nM; construct: GST-full length
# Procedure, shortened: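 Masliner-normalised scans of fluorescent anti-GST signal were the basis for scoring. That signal came from GST-tagged yeast transcription factors applied at about 100-200 nM to double-stranded universal all-10-mer Agilent arrays on fresh or once-stripped slides. Each ungapped eight-base word, pooled with its reverse complement, received an E-score from the Universal PBM Analysis Suite.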
row,Sequence,PBM E-score
1,CCGAAAAA,0.0649
2,CCGGAGTA,0.0206
3,CCTTCGGC,-0.197
4,GGAGTCCA,0.243
5,AAGAGAGG,-0.104
6,AATGACTG,0.441
7,ACTCAGTC,0.411
8,AGTACTCG,0.261
9,CGCTCCCG,0.17
10,GTTGGCAA,-0.14
11,GCCCTAGA,-0.316
12,GAGTCGTA,0.453
13,AACTGACC,-0.163
14,CAGACGAG,-0.0357
15,ACTGACAC,0.0326
16,CCTTAGAC,0.063
17,CATAGGGG,-0.149
18,TTCAGCAA,-0.00768
19,GGCTCACA,0.13
20,CGTCACCC,-0.258
21,ATGGCTCA,0.422
22,CTCGCGCA,-0.0489

row,Sequence,PBM E-score
1,ACGTGACA,-0.138
2,AATGAATC,0.39
3,CTGAATCC,0.235
4,AATTGACG,-0.178
5,ATGAGGGG,-0.125
6,TACTAGTA,0.216
7,CCGCCTAC,-0.132
8,ACTCGTAT,0.107
9,ACCGGAAG,-0.0509
10,AAGATGAC,0.312
11,AATGAGTG,0.249
12,CTGACGGA,-0.0463
13,ACTACGAT,0.233
14,ACGATTGA,0.216
15,AGGACTCC,0.335
16,CAAAGTCC,-0.222
17,AGCAGTCC,-0.0176
18,CATCGGCC,-0.0369
19,CATGAGTC,0.481
20,GTCAATCA,0.389
21,CAGACCGC,-0.0824
22,CGTCGTAG,0.0225

row,Sequence,PBM E-score
1,AGGAGTGA,0.105
2,CCTGACAC,0.023
3,ATTAGTGG,0.11
4,CTCGGTGA,0.137
5,CTTTAGTA,0.14
6,CACTAATC,0.191
7,GTGAATAA,0.0323
8,AGAGGTGC,-0.25
9,AAGTGATC,0.103
10,CCGGAGTC,0.373
11,AGTGACCC,-0.0592
12,AATGATTC,0.464
13,ATAGAGTC,0.371
14,AAATGACT,0.475
15,TACTCGCA,0.211
16,CCTGGCAC,-0.304
17,AGGTCACT,0.0701
18,CTTACTCA,0.373
19,AATCATGC,0.432
20,ACCAAGAG,-0.00272
21,AGTCGCCG,0.36
22,CAATCAGA,0.208

row,Sequence,PBM E-score
1,AACAACCA,0.13
2,TAATATTA,0.207
3,AAGACAAT,-0.0159
4,GGGACTAC,0.228
5,CGCTGGTA,-0.0555
6,GATCGTAA,-0.068
7,AACGGTGT,-0.021
8,AACTTTGC,-0.113
9,GCGAGTCA,0.485
10,CGATCGTA,0.05
11,GATAGTAA,0.149
12,CGACTCAC,0.468
13,GTCCTCAA,0.159
14,ATTGAATG,0.167
15,GTCAATTA,0.123
16,CATGATTA,0.453
17,ATCGACTC,0.304
18,GTGACGGA,-0.0635
19,GTAGGAAA,0.00646
20,ACTCTTAT,0.241
21,AAGTGACC,-0.00564
22,AATCTTCT,0.201

row,Sequence,PBM E-score
1,ACTCACAC,0.364
2,AGTAGTTA,0.112
3,AGCGAGTC,0.405
4,ATATCTAA,0.128
5,GAGCGTCA,-0.0316
6,CAGACTGA,0.134
7,ACGCATAC,-0.135
8,CCCGACTC,0.389
9,AACTACTC,0.199
10,CCGCGTTC,-0.274
11,AGCGACGG,-0.139
12,AAGTCAGG,0.341
13,CGCTTCCA,-0.24
14,AGTCAGGA,0.417
15,ACAAGTCT,0.0793
16,AGACTTAA,0.195
17,ATGGGGCG,-0.111
18,CGGGAATC,0.0615
19,AATCTTAC,0.183
20,AACTCCAC,-0.115
21,CCAATCAG,0.0381
